Among the data in ChEMBL document CHEMBL4649997, “Data for probe TP-472” (2021) are ΔTm values, retold here.

The target of experiment [1] is Bromodomain-containing protein 4 (Homo sapiens) (UniProt O60885). Conditions: Compound concentration 10.0 uM, Protein concentration 2.0 uM.
For experiment [2], the target named is T1, Transcription intermediary factor 1-alpha (Homo sapiens) (UniProt O15164).
T1 sequence (whole entry): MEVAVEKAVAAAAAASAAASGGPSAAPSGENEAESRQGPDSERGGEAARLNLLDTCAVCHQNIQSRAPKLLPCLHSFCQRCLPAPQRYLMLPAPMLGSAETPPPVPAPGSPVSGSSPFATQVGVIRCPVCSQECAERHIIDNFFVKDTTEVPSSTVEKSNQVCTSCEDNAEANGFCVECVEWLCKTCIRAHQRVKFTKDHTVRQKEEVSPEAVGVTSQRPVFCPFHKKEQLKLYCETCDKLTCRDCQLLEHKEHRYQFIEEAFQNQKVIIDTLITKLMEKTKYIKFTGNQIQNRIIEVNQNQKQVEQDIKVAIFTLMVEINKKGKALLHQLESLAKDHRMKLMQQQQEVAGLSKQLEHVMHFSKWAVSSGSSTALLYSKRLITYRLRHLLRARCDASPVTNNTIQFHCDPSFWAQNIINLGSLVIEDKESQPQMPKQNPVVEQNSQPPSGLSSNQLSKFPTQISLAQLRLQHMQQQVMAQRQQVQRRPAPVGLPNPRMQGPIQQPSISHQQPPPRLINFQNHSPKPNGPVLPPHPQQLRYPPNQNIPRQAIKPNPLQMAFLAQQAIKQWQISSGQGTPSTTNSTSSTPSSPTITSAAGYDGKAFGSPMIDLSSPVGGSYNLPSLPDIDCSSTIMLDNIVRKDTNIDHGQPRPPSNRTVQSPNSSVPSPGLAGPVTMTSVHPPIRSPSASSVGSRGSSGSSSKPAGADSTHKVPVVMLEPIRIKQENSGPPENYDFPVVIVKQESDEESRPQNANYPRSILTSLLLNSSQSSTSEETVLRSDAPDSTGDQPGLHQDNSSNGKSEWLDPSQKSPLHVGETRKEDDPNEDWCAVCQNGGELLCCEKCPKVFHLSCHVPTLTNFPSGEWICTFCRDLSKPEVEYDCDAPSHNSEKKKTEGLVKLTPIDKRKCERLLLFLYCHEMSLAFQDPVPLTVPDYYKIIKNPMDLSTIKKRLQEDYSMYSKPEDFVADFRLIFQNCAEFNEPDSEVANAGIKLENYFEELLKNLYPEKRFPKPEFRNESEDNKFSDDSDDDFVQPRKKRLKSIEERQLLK
Conditions: Compound concentration 10.0 uM, Protein concentration 2.0 uM.

Each structure is given as a SMILES string.

On to `CC(=O)c1cc(-c2cc(C(=O)NC3CC3)ccc2C)c2ncccn12`, for which the ΔTm turned out to be 0.28 °C in experiment [1] and 0.37 °C in experiment [2].
